Consider four compounds from PubChem BioAssay.

For some assays here: Results with a measured potency or affinity are listed apart. Calls of active or inactive are those of the source. Unless noted, no rule for the calls is given here.

The term inhibition denotes the change of the read-out against control, counted positive when it falls.

Assay [1] can be described thus: antimalarial activity against Dd2 strain (AID 2302;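 active = growth inhibition above 50% at the single 2 µM test dose, taken to imply half-maximal potency below 2 µM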;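 also: 0% = DMSO untreated growth and 100% = chloroquine plus artemisinin killed control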). The conditions noted are these: P. falciparum Dd2 in RBCs, LDH growth readout, 72 h; at 2 µM; active compounds read high.
The nature of assay [2]: HepG2 cytotoxicity, primary screen, cytotoxicity control for P. falciparum antimalarial project, cell-based, ATP luminescence (AID 2303;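 active = inhibition above 50%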;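 also: 0% = DMSO wells and 100% = digitonin-killed cells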). The conditions noted are these: HepG2 viability, 24-48 h, at 10 µM, active compounds read high.
Assay [3] has as its target L-lactate dehydrogenase (Plasmodium falciparum (isolate CDC / Honduras)) (UniProt Q27743). Nature of the assay: PfLDH activity inhibition – cell lysate, 3D7 strain, counter-screen for P. falciparum growth inhibition project (AID 2304).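 Also: 0% = vehicle and 100% = reference inhibitor.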 The conditions noted are these: P. falciparum 3D7 crude extract, LDH APAD/NBT absorbance; at 2 µM; active compounds read high. On the technique in general: Counterscreens check selectivity or assay interference.

Assay [4] is described as follows: inhibition of 3D7 malaria parasite growth – strain 3D7 (AID 2306).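 Also: 0% = DMSO wells and 100% = chloroquine plus artemisinin control wells.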 Particulars: P. falciparum 3D7 erythrocytic growth, LDH absorbance, 72 h; at 2 µM; active compounds read high.
The target in assay [5] is Calcium-dependent protein kinase 1 (Plasmodium falciparum (isolate 3D7)) (UniProt P62344). Nature of the assay: PfCDPK1 kinase inhibitors, biochemical, TCAMS library (AID 1159585; cut-off not given, nearly all actives have IC50 up to about 0.98 µM;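 also: inhibitors leave more ATP so luminescence rises with inhibition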). Particulars: recombinant PfCDPK1, Kinase-Glo ATP depletion luminescence. (In Kinase-Glo more light means more ATP remaining.)
Chain of Calcium-dependent protein kinase 1 (Plasmodium falciparum (isolate 3D7)) (P62344 whole entry, looked up): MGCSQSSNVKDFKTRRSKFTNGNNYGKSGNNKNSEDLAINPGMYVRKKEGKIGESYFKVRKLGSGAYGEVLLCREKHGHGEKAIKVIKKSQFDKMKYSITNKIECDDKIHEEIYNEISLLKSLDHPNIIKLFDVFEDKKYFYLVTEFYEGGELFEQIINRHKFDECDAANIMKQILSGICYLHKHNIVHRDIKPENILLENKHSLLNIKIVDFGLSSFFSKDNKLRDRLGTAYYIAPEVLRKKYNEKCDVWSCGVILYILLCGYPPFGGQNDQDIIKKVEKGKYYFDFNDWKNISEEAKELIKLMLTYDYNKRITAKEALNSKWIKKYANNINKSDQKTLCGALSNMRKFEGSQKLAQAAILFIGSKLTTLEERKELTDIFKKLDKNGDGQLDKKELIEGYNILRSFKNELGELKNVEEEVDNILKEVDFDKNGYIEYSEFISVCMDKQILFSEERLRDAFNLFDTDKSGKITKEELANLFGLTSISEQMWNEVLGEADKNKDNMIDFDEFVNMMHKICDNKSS
Assay [6] concerns the target Plasmodium falciparum protein kinase 6 (PK6, PF3D7_1337100) (UniProt Q8IDW1). The assay is described as follows: PfPK6 kinase inhibitors, biochemical, TCAMS library (AID 1159586). Particulars: recombinant PfPK6, Kinase-Glo ATP depletion luminescence.
The target of assay [7] is Protein kinase 7 (PK7), Plasmodium falciparum 3D7 (PF3D7_0213400) (UniProt Q7YTF7). The assay is described as follows: inhibition of Plasmodium PK7 catalytic activity – biochemical, TCAMS antimalarial set, Kinase-Glo luminescence (AID 1159587). The conditions noted are these: recombinant PfPK7, Kinase-Glo ATP depletion luminescence.
Chain of Protein kinase 7 (PK7), Plasmodium falciparum 3D7 (PF3D7_0213400) (Q7YTF7 1-343): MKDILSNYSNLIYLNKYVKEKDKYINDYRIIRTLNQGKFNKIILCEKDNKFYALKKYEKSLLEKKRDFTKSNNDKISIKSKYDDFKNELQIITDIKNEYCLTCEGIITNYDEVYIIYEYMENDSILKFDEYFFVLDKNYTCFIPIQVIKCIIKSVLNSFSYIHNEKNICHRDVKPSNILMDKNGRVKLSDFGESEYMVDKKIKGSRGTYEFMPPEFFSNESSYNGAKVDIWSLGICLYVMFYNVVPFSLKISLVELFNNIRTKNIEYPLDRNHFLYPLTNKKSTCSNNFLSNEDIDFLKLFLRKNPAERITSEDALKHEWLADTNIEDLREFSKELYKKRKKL
Assay [8] addresses Calcium-dependent protein kinase 4 (Plasmodium falciparum (isolate 3D7)) (UniProt Q8IBS5). Nature of the assay: PfCDPK4 kinase inhibitors, biochemical, TCAMS library (AID 1159588; cut-off not given, nearly all actives have IC50 up to about 0.91 µM). The conditions noted are these: recombinant PfCDPK4, Kinase-Glo ATP depletion luminescence.

Chain of L-lactate dehydrogenase (Plasmodium falciparum (isolate CDC / Honduras)) (Q27743 whole entry, looked up): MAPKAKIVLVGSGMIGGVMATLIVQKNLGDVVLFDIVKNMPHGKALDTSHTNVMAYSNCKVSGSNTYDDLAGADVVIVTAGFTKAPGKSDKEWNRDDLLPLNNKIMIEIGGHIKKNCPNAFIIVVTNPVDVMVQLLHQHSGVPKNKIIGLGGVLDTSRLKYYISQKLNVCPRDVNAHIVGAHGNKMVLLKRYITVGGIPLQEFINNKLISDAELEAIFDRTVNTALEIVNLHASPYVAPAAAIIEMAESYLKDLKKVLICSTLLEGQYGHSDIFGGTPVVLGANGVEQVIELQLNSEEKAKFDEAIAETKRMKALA
Chain of Plasmodium falciparum protein kinase 6 (PK6, PF3D7_1337100) (Q8IDW1 1-305): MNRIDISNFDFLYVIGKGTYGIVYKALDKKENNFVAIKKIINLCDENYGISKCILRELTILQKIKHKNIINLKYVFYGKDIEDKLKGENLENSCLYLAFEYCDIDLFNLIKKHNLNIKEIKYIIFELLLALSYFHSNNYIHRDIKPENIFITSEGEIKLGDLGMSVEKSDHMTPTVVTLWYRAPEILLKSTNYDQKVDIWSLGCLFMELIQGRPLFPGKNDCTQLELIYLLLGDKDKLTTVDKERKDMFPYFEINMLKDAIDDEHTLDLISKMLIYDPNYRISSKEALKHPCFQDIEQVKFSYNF
Chain of Calcium-dependent protein kinase 4 (Plasmodium falciparum (isolate 3D7)) (Q8IBS5 whole entry, looked up): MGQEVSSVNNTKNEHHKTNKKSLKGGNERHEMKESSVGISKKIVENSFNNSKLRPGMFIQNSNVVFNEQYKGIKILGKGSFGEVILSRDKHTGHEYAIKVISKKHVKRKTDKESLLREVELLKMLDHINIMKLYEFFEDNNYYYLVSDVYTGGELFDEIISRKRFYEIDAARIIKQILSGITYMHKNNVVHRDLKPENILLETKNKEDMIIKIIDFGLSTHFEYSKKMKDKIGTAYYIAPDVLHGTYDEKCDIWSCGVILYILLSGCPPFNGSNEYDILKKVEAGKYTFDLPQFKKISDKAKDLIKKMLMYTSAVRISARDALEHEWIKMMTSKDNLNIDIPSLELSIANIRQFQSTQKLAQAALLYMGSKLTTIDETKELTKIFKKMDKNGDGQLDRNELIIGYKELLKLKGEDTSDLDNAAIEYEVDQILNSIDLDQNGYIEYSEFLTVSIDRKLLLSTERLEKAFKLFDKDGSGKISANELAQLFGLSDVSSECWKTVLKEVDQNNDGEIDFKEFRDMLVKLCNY

For `Cc1ccc(NS(=O)(=O)c2ccc(-c3ccccc3)cc2)c(Cn2cnc(N3CCCNCC3)cc2=O)c1`, the growth inhibition was 33% (inactive) in assay [1] and 87% (active) in assay [4]. In addition, the inhibition was 10% (inactive) in assay [2] and 4% (inactive) in assay [3]. For the same compound, the result in assay [5], in assay [6], in assay [7] and in assay [8] was inactive.
With `CC(C)(C)c1ccc(OCCCON2C(N)=NC(N)=NC2(C)C)c(C(C)(C)C)c1`, the growth inhibition was 97% (active) in assay [1] and 93% (active) in assay [4]. Also, the inhibition in assay [2] was 64% (active); in assay [3], 2% (inactive). The outcome in assay [5], in assay [6], in assay [7] and in assay [8] was inactive.
For `COc1cc2ccccc2cc1CCNCCCCNCCc1cc2ccccc2cc1OC`, the growth inhibition in assay [1] was 38% (inactive); in assay [4], 99% (active). The figures for the inhibition in assay [2] and in assay [3] were 100% (active) and 2% (inactive), respectively. Besides, the outcome in assay [5], in assay [6], in assay [7] and in assay [8] was inactive.
For `COc1cc(NC2=C(c3ccccc3)C(=O)c3ccccc32)ccn1`, the growth inhibition in assay [1] and in assay [4] was 96% (active) each time. The results for the inhibition in assay [2] and in assay [3] were 7% (inactive) and 4% (inactive), respectively. Further, the outcome in assay [5], in assay [6], in assay [7] and in assay [8] was inactive.
